In PubChem BioAssay AID651640 (Broad Institute, 2012):
Where “and” joins values, the source holds several entries; their conditions need not be identical. Identical values can stand only once. In all, about 350,000 compounds went through this assay and about 6,000 (1.7%) were called active. Not shown: some 5% with an inconclusive outcome. The sample holds actives, similar compounds and a random draw of the others, so the mix is not that of the screen. Values without a mark were called inactive. Rule as the data show it: active = CPE inhibition above about 20% (passing the limit was not always enough); inconclusive = no clear call, values can overlap the other calls; tested in BHK-21 cells.

Assay: protection of cells from dengue 2 killing – plate reader, single concentration, primary screen (AID 651640);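 also: 0% = median of neutral control wells and 100% = median of positive control wells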
Settings: DENV2-infected cells, cytopathic effect rescue, at 9.99 µM, hits give high values

SMILES | CPE inhibition
c1ccc(-c2ccc(OCCN3CCOCC3)cc2)cc1 | 27.1% (active)
Cc1cc(C)n(CCNS(=O)(=O)c2ccc(Cl)cc2)n1 | 8.8%
O=C(C[C@@H]1CC[C@H]2[C@@H](COC[C@H](O)CN2S(=O)(=O)c2ccccc2)O1)NCCN1CCCC1 | -4.25%
Cc1ccccc1NC(=O)Cc1nc(COC(=O)c2cccnc2Cl)cs1 | 5.7%
C[C@@H]1CCCCO[C@@H](CN(C)Cc2ccc3c(c2)OCO3)[C@@H](C)CN([C@@H](C)CO)C(=O)c2cc(NC(=O)Nc3ccccc3)ccc2O1 | -0.739%
COc1ccccc1Cc1c(-c2ccc(F)cc2)nc2ccc(C)cn12 | -9.92%
C[C@@H]1CN([C@H](C)CO)C(=O)c2cc(C3=CCCCC3)cnc2O[C@@H]1CN(C)C(=O)c1ccc2c(c1)OCO2 | -7.8%
CO[C@@H]1CN(C)C(=O)c2cc(NC(=O)Nc3cc(F)ccc3F)ccc2OC[C@H](C)N(C)C[C@@H]1C | -0.0135%
C/C=C/c1ccc(C2[C@H]3CNC[C@@H]2N3C(=O)Nc2ccc(F)cc2)cc1 (stereo partly drawn) | 0.029% and 10.5%
C[C@@H]1CCCCO[C@@H](CN(C)C(=O)Nc2ccc(F)cc2)[C@H](C)CN([C@@H](C)CO)C(=O)c2cc(NS(=O)(=O)c3ccccc3)ccc2O1 | -1.25%
COc1ccc(-c2cn(CC[C@H]3CC[C@@H](NC(=O)CCN4CCCCC4)[C@H](CO)O3)nn2)cc1 | -5.26%
COc1ccc(S(=O)(=O)Nc2ccc3c(c2)CC(=O)N([C@@H](C)CO)C[C@@H](C)[C@@H](CN(C)C(=O)Nc2c(C)noc2C)O3)cc1 | 29.8% (active)
C[C@H]1CCCCO[C@@H](CN(C)S(=O)(=O)c2cccs2)[C@@H](C)CN([C@@H](C)CO)C(=O)c2cc(NS(=O)(=O)c3ccc(Cl)cc3)ccc2O1 | -0.143%
C/C=C/c1cnc2c(c1)C(=O)N([C@@H](C)CO)C[C@@H](C)[C@@H](CN(C)C(=O)c1cnccn1)O2 | 2.38%
COc1ccc2c3c([nH]c2c1)[C@H](CO)N(Cc1nccs1)CC31CCN(Cc2ccncc2)CC1 | 6.23%
COc1ccc(C#Cc2ccc3c(c2)[C@H]2[C@H](CCN2Cc2nccs2)[C@@H](CO)N3)cc1 | 27.7% (active)
COc1ccc(NC(=O)N(C)C[C@H]2OCCCC[C@@H](C)Oc3ccc(NC(=O)NC4CCCCC4)cc3C(=O)N([C@H](C)CO)C[C@H]2C)cc1 | 9.97%
Cc1cc(C)n2c(Nc3c(C)cccc3C)c(CCc3ccccc3)nc2n1 | 20.8% (active)
CC(C)(C)[S@](=O)N1Cc2cc(C(=O)N3CCCCC3)nc(-c3cccc(-c4ccccc4F)c3)c2[C@@H]1CCO | 1.74%
CCC(=O)N(C)C[C@H]1Oc2ncc(C#C[C@@H](C)O)cc2C(=O)N([C@@H](C)CO)C[C@H]1C | 9.17%
O=S(=O)(c1ccccc1F)N1[C@@H]2CNC[C@H]1C2c1ccc(-c2cncnc2)cc1 (stereo partly drawn) | -1.33%

SMILES | CPE inhibition
CCCCc1nc2cc(C(=O)N3CCCCC3CCO)ccc2o1 (stereo not drawn) | 6.93%
OC[C@H]1[C@@H](c2ccc(C#Cc3ccccc3F)cc2)[C@H]2CN(CC3CCOCC3)CCCCN21 | -16.8%
COc1ccc2c3c([nH]c2c1)[C@H](CO)N(C(=O)Nc1ccc(F)cc1)CC31CN(S(=O)(=O)c2cccc(F)c2)C1 | 1.82%
C[C@H]1CCCCO[C@H](CN(C)CC2CC2)[C@@H](C)CN([C@@H](C)CO)C(=O)c2cc(NS(C)(=O)=O)ccc2O1 | 2.25%
C[C@@H]1CN([C@@H](C)CO)C(=O)c2cc(/C=C/c3ccccc3)cnc2O[C@H]1CN(C)C(=O)Nc1ccc(C(F)(F)F)cc1 | 22.8% (active)
C[C@@H]1CN([C@H](C)CO)C(=O)c2cc(C#CC3CCCC3)cnc2O[C@@H]1CN(C)C(=O)C1CCC1 | 0.319%
CC(C)C#Cc1ccc2c(c1)O[C@@H](CN(C)Cc1ccncc1)[C@@H](C)CN([C@@H](C)CO)S2(=O)=O | -4.86%
C[C@H](CO)N1C[C@H](C)[C@H](CN(C)Cc2cncnc2)Oc2cc(-c3ccccc3F)ccc2S1(=O)=O | -2.27%
Cc1noc(C)c1S(=O)(=O)N(C)C[C@@H]1OCCCC[C@@H](C)Oc2ccc(NC(=O)Nc3ccccc3)cc2C(=O)N([C@H](C)CO)C[C@@H]1C | 3.34%
CCN(Cc1ccccc1)C(=O)CN1C(=S)NC(C)(C)CC1C (stereo not drawn) | 65.7% (active)
C[C@@H]1CN([C@H](C)CO)C(=O)Cc2cc(NC(=O)C3CC3)ccc2O[C@H]1CN(C)Cc1ccc(Cl)c(Cl)c1 | -2.59%
COc1ccc(-c2ccc3c(c2)[C@H]2[C@H](CCN2C(=O)c2ccc4c(c2)OCO4)[C@@H](CO)N3)cc1 | -26.6%
C[C@@H]1CCCCO[C@@H](CN(C)C(=O)Nc2ccc(C(F)(F)F)cc2)[C@H](C)CN([C@H](C)CO)C(=O)c2cc(NC(=O)c3ccccc3)ccc2O1 | 4.25%
C[C@@H]1CCCCO[C@@H](CN(C)C(=O)Nc2ccc(C(F)(F)F)cc2)[C@H](C)CN([C@H](C)CO)C(=O)c2cc(NC(=O)C3CCCCC3)ccc2O1 | 22.5% (active)
CCCC#Cc1cnc2c(c1)C(=O)N([C@H](C)CO)C[C@@H](C)[C@@H](CN(C)C(=O)C1CCOCC1)O2 | -8.59%
CCNC(=O)C[C@H]1CC[C@@H]2[C@H](COc3ccc(NC(=O)Nc4cccc(Cl)c4)cc3C(=O)N2C)O1 | 3%
C[C@H]1CN([C@@H](C)CO)C(=O)c2c(c3ccccc3n2C)-c2ccccc2CO[C@H]1CN(C)Cc1ccc2c(c1)OCO2 | -9.95%
CO[C@H]1CN(C)C(=O)c2ccc(NC(=O)c3nc4ccccc4s3)cc2OC[C@@H](C)N(Cc2cncnc2)C[C@H]1C | -2.74%
C[C@H]1CCCCO[C@H](CN(C)Cc2ccc(C(F)(F)F)cc2)[C@@H](C)CN([C@@H](C)CO)C(=O)c2cc(NC(=O)C3CCCCC3)ccc2O1 | -17.3%
Cc1nnc(SCC(=O)N2CCOCC2)[nH]c1=O | 58.6% (active)
C[C@H](CO)N1C[C@H](C)[C@@H](CN(C)Cc2ccc(Cl)c(Cl)c2)Oc2ccc(NC(=O)Nc3ccc(C(F)(F)F)cc3)cc2CC1=O | -2.55%

SMILES | CPE inhibition
COCC#Cc1ccc([C@H]2[C@H](CO)N3CCCCN(Cc4ccncc4)C[C@@H]23)cc1 | 3.44%
C[C@@H]1CCCCO[C@H](CN(C)S(=O)(=O)c2cn(C)cn2)[C@@H](C)CN([C@@H](C)CO)C(=O)c2cc(NC(=O)c3ccncc3)ccc2O1 | 1.9%
CC(C)NC(=O)NCC[C@H]1CC[C@@H](NS(=O)(=O)c2ccc(Oc3ccccc3)cc2)[C@@H](CO)O1 | -1.61%
Cc1ccc(S(=O)(=O)Nc2ccc3c(c2)C(=O)N([C@@H](C)CO)C[C@@H](C)[C@@H](CN(C)Cc2ccncc2)O3)cc1 | 2.98%
O=S(=O)(c1ccccc1)N1CCCCN2[C@@H](CO)[C@H](c3ccc(C#Cc4cccnc4)cc3)[C@@H]2C1 | 17.6%
CN1C(=O)c2cc(NC(=O)c3cccs3)ccc2OC[C@H]2O[C@@H](CC(=O)NCC3CC3)CC[C@@H]21 | -3.31%
Cc1ccc(S(=O)(=O)Nc2ccc3c(c2)C(=O)N([C@H](C)CO)C[C@@H](C)[C@H](CN(C)S(=O)(=O)c2ccc(C)cc2)OCCCC[C@@H](C)O3)cc1 | 1.84%
C[C@H](CO)N1C[C@H](C)[C@@H](CN(C)Cc2ccc(C(=O)O)cc2)OCCCC[C@H](C)Oc2ccc(NC(=O)c3ccccc3)cc2C1=O | -2.18%
CN1OC[C@@H]2CN(C(=O)c3cccnc3)[C@H](c3ccc(N4CCCCC4)cc3)C[C@@H]21 | 42.6% (active)
CO[C@H]1CN(C)C(=O)c2cc(NC(=O)c3ccccc3)ccc2OC[C@H](C)NC[C@H]1C | -12.8%
CN(C)CC(=O)N1[C@H](C(=O)NC2CCC2)[C@@H](CO)[C@@H]2Cn3c(ccc(-c4ccc(F)cc4)c3=O)[C@@H]21 | 2.93%
CN1CCN(C(=O)c2cc3c(c(-c4cccc(-c5ccc(C(=O)N(C)C)cc5)c4)n2)[C@@H](CCO)N([S@](=O)C(C)(C)C)C3)CC1 | 1.85%
C[C@H](CO)N1C[C@H](C)[C@H](CN(C)Cc2ccc(C(F)(F)F)cc2)Oc2ccc(NC(=O)CCCCCC(=O)Nc3ccccc3N)cc2CC1=O | 30.6% (active)
CO[C@@H]1CN(C)C(=O)c2ccc(NC(=O)C3CC3)cc2OC[C@@H](C)N(CC2CCOCC2)C[C@H]1C | 0.64%
COCC(=O)Nc1ccc2c(c1)[C@@H]1C[C@H](CC(=O)NCc3ccc(Cl)cc3)O[C@H](CO)[C@@H]1O2 | 2.48%
C[C@@H]1CN([C@@H](C)CO)C(=O)c2cccc(NS(=O)(=O)c3ccc(F)cc3)c2O[C@@H]1CN(C)Cc1ccc(C(=O)O)cc1 | 49.4% (active)
O=C(NCc1ccccc1)[C@@H]1CCCN1C(=O)[C@H]1CCCN1C(=O)c1cccc(Cl)c1 | -9.03%
C[C@@H]1CN([C@@H](C)CO)C(=O)c2cc(NC(=O)Nc3cccc4ccccc34)ccc2O[C@@H]1CN(C)C(=O)NC1CCCCC1 | -3.76%
O=C(Nc1nccs1)[C@@H]1[C@@H](CO)[C@@H]2Cn3c(ccc(-c4cccnc4)c3=O)[C@@H]2N1CC1CC1 | -4.43%
C[C@H](CO)N1C[C@H](C)[C@H](CN(C)S(C)(=O)=O)Oc2ncc(C3=CCCC3)cc2C1=O | 32.1% (active)
O=C(C[C@@H]1C[C@@H]2c3cc(NS(=O)(=O)c4ccccc4)ccc3O[C@@H]2[C@@H](CO)O1)NC1CCCCC1 | 9.22%
